Reference: PubChem BioAssay
Calls of active or inactive are those of the source. Unless noted, how the calls were made is not given here.

Experiments:
[1] = test system: XIP peptide (Xip251-270) binding; experiment: small-molecule binders of XIP peptide, primary screen, biochemical, small-molecule microarray, fluorescence 635/667 nm, 0.1 µg/mL protein (AID 1182); conditions: fluorescent protein binding, 635 nm, higher = more signal, called active from +8 up or from −8 down
[2] = test system: XIP peptide (Xip251-270); experiment: small-molecule binders of XIP peptide, primary screen, biochemical, small-molecule microarray, fluorescence 635/667 nm, 0.5 µg/mL protein (AID 1183); conditions: small-molecule microarray binding, fluorescence 635 nm; higher = more signal
[3] = Plasmodium falciparum growth inhibition, primary screen, strain 3D7, DAPI fluorescence, 100 nL (AID 1184);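 further: parasites grown inside human red blood cells in medium with human serum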; conditions: P. falciparum 3D7 growth, 3 d, higher = more signal
[4] = biological target: Homeobox protein Hox-A13 (Mus musculus) (UniProt Q62424); experiment: inhibitors of HoxA13-DNA binding, primary screen, biochemical, fluorescence polarization, labeled oligonucleotide (AID 1185); conditions: 15 min, higher = more signal, called active from +8 up or from −8 down
Homeobox protein Hox-A13 (Mus musculus), sequence (Q62424 whole entry, looked up): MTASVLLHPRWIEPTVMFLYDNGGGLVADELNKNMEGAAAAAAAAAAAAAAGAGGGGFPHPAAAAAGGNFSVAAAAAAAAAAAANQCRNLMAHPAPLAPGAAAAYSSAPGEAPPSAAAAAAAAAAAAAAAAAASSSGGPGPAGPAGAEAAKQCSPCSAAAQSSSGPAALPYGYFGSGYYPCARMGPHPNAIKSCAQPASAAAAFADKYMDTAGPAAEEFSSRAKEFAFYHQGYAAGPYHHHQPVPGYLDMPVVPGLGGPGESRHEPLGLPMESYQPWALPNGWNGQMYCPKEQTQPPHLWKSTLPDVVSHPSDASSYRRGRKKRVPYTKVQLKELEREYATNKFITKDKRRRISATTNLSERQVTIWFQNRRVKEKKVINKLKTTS

[5] = inhibitors of hydroxyurea-induced Chk1 phosphorylation, primary screen, imaging, HeLa, phospho-Chk1 antibody, percent positive cells (AID 1186); conditions: hydroxyurea-induced phospho-Chk1 immunofluorescence imaging, higher = more signal
[6] = inhibitors of hydroxyurea-induced Chk1 phosphorylation, primary screen, imaging, HeLa, phospho-Chk1 nuclear intensity (AID 1187); conditions: hydroxyurea-induced phospho-Chk1 immunofluorescence imaging, higher = more signal

Row | SMILES | composite z-score [1] | composite z-score [2] | z-score [3] | z-score [4] | z-score [5] | z-score [6]
1 | CCOC(=O)C[C@H]1[C@H](OC(=O)c2ccc(C(=O)c3ccccc3)cc2)[C@@H](NC(=O)Cc2ccc(OC)cc2)c2cc(OCCCO)ccc2N1C(=O)c1ccccc1 | 0.922 (inactive) | -0.281 | -0.133 | -1.88 (inactive) | 0.72 (inactive) | 0.343 (inactive)
2 | Cc1ccc(S[C@]2(C(=O)O)CC(=O)N(C3Cc4ccccc4C3)[C@@H]2c2ccc(CO)cc2)cc1 | 1.36 (inactive) | -0.669 | 1.58 | -3.97 (inactive) | 0.172 (inactive) | 0.129 (inactive)
3 | COC(=O)c1c2oc(c1C(=O)OC)C(=O)N(C)Cc1cn(nn1)C[C@H](Cc1ccccc1)NC(=O)N[C@H](CO)CC2 | 0.15 (inactive) | -0.374 | -0.38 | -1.66 (inactive) | 0.453 (inactive) | 0.723 (inactive)
4 | C=CCOC(=O)[C@H]1[C@@H]2C(=O)O[C@@H](c3ccccc3)[C@@H](c3ccccc3)N2[C@@H](c2ccc(OCCOC(=O)[C@@H]3C[C@@H]4C(=O)N5CCC[C@H]5C(=O)N4[C@@H]3c3ccc(O)cc3)cc2)[C@]12C(=O)Nc1ccc(I)cc12 | 0.773 (inactive) | 0.787 | -1.64 | 2.54 (inactive) | 0.651 (inactive) | 0.571 (inactive)
5 | Cc1ccc(S[C@]2(C(=O)NCC(F)(F)F)CC(=O)N(Cc3ccccc3)[C@@H]2c2ccc(CO)cc2I)cc1 | -0.0862 (inactive) | 0.442 | 0.15 | -3.68 (inactive) | 0.475 (inactive) | 0.554 (inactive)
6 | O=C1O[C@@H](c2ccccc2)[C@@H](c2ccccc2)N2[C@@H](c3ccc(O)cc3)[C@]3(C(=O)Nc4ccc(C#CC5=CCCCC5)cc43)[C@@H](C(=O)NC[C@H](O)c3ccccc3)[C@H]12 | 0.662 (inactive) | 0.772 | -0.369 | 0.986 (inactive) | -0.384 (inactive) | -0.016 (inactive)
7 | CCCNC(=O)[C@@H]1c2ccccc2C(=O)N(C(C)C)[C@H]1c1ccc(CO)cc1 | 0.251 (inactive) | 0.658 | -0.473 | -1.88 (inactive) | -0.247 (inactive) | -0.333 (inactive)
8 | CC(C)C[C@@H]1NC(=O)[C@@H]2C[C@H](C(=O)NCCCCN(C)C)[C@H](c3cccc(OCCO)c3)N2C1=O | 0.36 (inactive) | 0.755 | -0.192 | -3.41 (inactive) | -0.232 (inactive) | -0.455 (inactive)
9 | O=C1OCC=C[C@H]2OC34C=CCN(c5ccc(Cl)cc5)C(=O)[C@H]3N(CCO)C(=O)[C@@H]4[C@@H]12 (some centres undefined) | -0.0292 (inactive) | -0.457 | 1.05 | -2.74 (inactive) | -0.435 (inactive) | -0.457 (inactive)
10 | CCOC(=O)[C@H]1[C@@H]2C(=O)N3CCC[C@H]3[C@H](O[Si](C(C)C)(C(C)C)C(C)C)[C@H]2C=C2CCN(S(=O)(=O)c3ccc(C)cc3)C[C@H]21 | 0.0514 (inactive) | 0.589 | -2.23 | -4.48 (inactive) | 0.186 (inactive) | -0.0427 (inactive)
11 | CCCCCCc1nc(-c2cc(C)c(OC)c(C)c2)c(C)c2c1[Si](C(C)C)(C(C)C)OC2 | -0.31 (inactive) | -0.306 | -2.23 | -0.241 (inactive) | 0.0933 (inactive) | 0.149 (inactive)
12 | CC(CO)N1C(=O)[C@@H]2[C@H]3C(=O)OCC=C[C@H]3OC23C=CCN(C(C)(C)C)C(=O)[C@@H]13 (some centres undefined) | -0.316 (inactive) | 0.0576 | 0.293 | -5.22 (inactive) | 0.0116 (inactive) | -0.602 (inactive)
13 | O=C(NCc1ccccc1)[C@@H]1c2ccccc2C(=O)N(Cc2ccccc2C(F)(F)F)[C@H]1c1ccc(CO)cc1 | 0.55 (inactive) | 0.545 | 0.0452 | -3.17 (inactive) | -0.496 (inactive) | -0.841 (inactive)
14 | CCOC(=O)C[C@H]1[C@H](OC(=O)c2cc3ccccc3oc2=O)[C@@H](NC(=O)c2ccc(-c3ccccc3)cc2)c2cc(OCCCO)ccc2N1C(=O)c1ccccc1 | 0.411 (inactive) | 0.701 | -1.95 | 0.455 (inactive) | 0.443 (inactive) | 0.769 (inactive)
15 | [N-]=[N+]=Nc1ccccc1[C@H]1OC(c2ccc(OCCCO)cc2)=N[C@@]1(CCS(=O)(=O)c1ccccc1)C(=O)NCCN1CCOCC1 | 0.345 (inactive) | 0.868 | -2.52 | -5.15 (inactive) | 0.392 (inactive) | 0.812 (inactive)
16 | CC(=O)NCCCC[C@@H]1NC(=O)[C@@H]2C[C@H](C(=O)NCCCC[N+](C)(C)C)[C@H](c3ccc(O)cc3)N2C1=O | 2.41 (inactive) | 0.842 | -0.859 | 0.749 (inactive) | -0.508 (inactive) | -0.589 (inactive)
17 | CN(C)CCCNC(=O)[C@@]1(C)c2ccccc2C(=O)N(Cc2ccccc2)[C@H]1c1ccc(CO)cc1 | -0.328 (inactive) | -0.711 | -0.649 | -2.18 (inactive) | 0.559 (inactive) | 0.749 (inactive)

Row | SMILES | composite z-score [1] | composite z-score [2] | z-score [3] | z-score [4] | z-score [5] | z-score [6]
18 | O=C1NC(=O)C2C1C=CC(C(O)c1c(F)cccc1Cl)N2Nc1ccc(Cl)cc1Cl (centres undefined) | 0.831 (inactive) | 0.709 | -0.0027 | -6.24 (inactive) | 1.05 (inactive) | 0.702 (inactive)
19 | CCCCN1CC=CC23O[C@@H]4/C=C\CCC(C)OC(=O)C4[C@H]2C(=O)N(C(CO)C(C)C)[C@@H]3C1=O (some centres undefined) | 0.743 (inactive) | 0.844 | -0.36 | -5.09 (inactive) | -0.428 (inactive) | -0.543 (inactive)
20 | O=C1O[C@H](c2ccccc2)[C@H](c2ccccc2)N2[C@H]1[C@@H](C(=O)Nc1nc3ccccc3s1)[C@]1(C(=O)Nc3ccc(C#CC4(O)CCCCCC4)cc31)[C@H]2c1ccccc1OCCO | 0.0536 (inactive) | 0.812 | -2.09 | 2.05 (inactive) | 0.66 (inactive) | 0.976 (inactive)
21 | [N-]=[N+]=Nc1ccccc1[C@@H]1OC(c2ccc(OCCCO)cc2)=N[C@]1(Cc1ccccc1)C(=O)NCC(O)CO (some centres undefined) | 2.53 (inactive) | 0.747 | -2.14 | -3.18 (inactive) | -0.358 (inactive) | -0.228 (inactive)
22 | COC(=O)[C@@]1(Cc2ccccc2)[C@H]2c3cc(C(=O)N(C)C)n(CCN4CNCC4=O)c3C[C@H]2CN1C(=O)c1ccccc1 | 0.858 (inactive) | 1.01 | -0.17 | -2.94 (inactive) | -0.232 (inactive) | -0.33 (inactive)
23 | C=CCN1C(=O)[C@@]2(CCS(=O)(=O)c3ccccc3)N=C(c3ccc(OCCCO)cc3)O[C@H]2c2ccccc21 | 0.404 (inactive) | 0.713 | -2.05 | -2.47 (inactive) | -0.477 (inactive) | -0.37 (inactive)
24 | COc1ccc(CCNC(=O)[C@@]2(Sc3ccc(C)cc3)CC(=O)N(C3Cc4ccccc4C3)[C@@H]2c2ccc(CO)cc2)cc1 | 0.984 (inactive) | 0.703 | -1.89 | 0.563 (inactive) | -0.341 (inactive) | -0.452 (inactive)
25 | COC(=O)[C@@]1(Cc2ccccc2)[C@H]2c3cc(C(=O)N(C)C)n(CCc4ccc(O)c(OC)c4)c3C[C@H]2CN1C(=O)c1ccccc1 | 0.132 (inactive) | -0.358 | 0.692 | -0.394 (inactive) | 0.727 (inactive) | 0.652 (inactive)
26 | CCOC(=O)C[C@H]1[C@H](OC(=O)c2cc3ccccc3oc2=O)[C@@H](NC(=O)Cc2ccc(OC)cc2)c2cc(OCCCO)ccc2N1C(=O)c1ccc2ccccc2n1 | -0.426 (inactive) | 0.255 | -1.01 | -4.04 (inactive) | 0.134 (inactive) | 0.203 (inactive)
27 | CO[C@]12C=C(Br)[C@@H](C[C@@H]1c1cccc(C)c1)[C@@]1(CO1)C2=O | 0.177 (inactive) | 0.179 | 0.267 | -1.7 (inactive) | -0.545 (inactive) | -0.28 (inactive)
28 | COC(=O)Cn1c(C(=O)N(C)C)cc2c1C[C@H]1CN(C(=O)c3ccccc3)[C@@](Cc3ccc(F)cc3)(C(=O)OC)[C@@H]21 | 1.69 (inactive) | -0.196 | -0.0793 | -4.28 (inactive) | 0.927 (inactive) | 1.08 (inactive)
29 | C=C(/C(=C/C[C@H](OC(C)=O)c1ccccc1OCCO)c1cc(C(=O)OC)ccc1OC)C(C)C | -0.2 (inactive) | -0.239 | -2.42 | -4.07 (inactive) | -0.0815 (inactive) | -0.292 (inactive)
30 | CC1CC/C=C\[C@H]2OC34C=CCN(c5ccc(Cl)cc5)C(=O)[C@H]3N(CCCCCO)C(=O)[C@]4(C)C2C(=O)O1 (some centres undefined) | -0.546 (inactive) | -0.613 | -0.396 | -4.96 (inactive) | 1 (inactive) | 0.917 (inactive)
31 | COCCCNC(=O)[C@]1(CCS(=O)(=O)c2ccccc2)N=C(c2ccc(OCCCO)cc2)O[C@@H]1c1ccccc1N=[N+]=[N-] | 1.26 (inactive) | 0.731 | -2.4 | -3.71 (inactive) | -0.198 (inactive) | -0.266 (inactive)
32 | CCOC(=O)C1CCCCN1 (centres undefined) | -0.679 (inactive) | -0.0839 | 1.57 | 0.65 (inactive) | 0.0889 (inactive) | 0.0121 (inactive)
33 | CN(C)CCCNC(=O)[C@@]1(c2ccc([N+](=O)[O-])cc2)CC(=O)N(CC23CC4CC(CC(C4)C2)C3)[C@@H]1c1ccc(CO)cc1I | 0.166 (inactive) | 0.86 | -2.16 | 8.34 (active) | -0.449 (inactive) | -0.766 (inactive)
34 | CC(C)(C)N1CC=CC23O[C@@H]4C=CCCOC(=O)C4[C@H]2C(=O)N(CCO)[C@@H]3C1=O (some centres undefined) | -0.692 (inactive) | -0.421 | -0.175 | -4.92 (inactive) | 0.0024 (inactive) | -0.528 (inactive)
